Each structure is given as a SMILES string. Inconclusive results are not listed. Calls of active or inactive are those of the source. The calls were made as follows, unless noted: active = hit-call score of the fitted dose curve at least 0.9, where 1 is the maximum; inactive = score below 0.9.

Read-out in assay [1]: E-selectin (Homo sapiens) (UniProt P16581)
Briefly: BSK_SAg_Eselectin: BioMAP Diversity Plus: SAg Assay for Eselectin Biomarker Activity (AID 2283091). To be noted: primary human HUVEC with PBMC; actives raise or lower the signal. A digest of the protocol:
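Human umbilical vein endothelial cells co-cultured with peripheral blood mononuclear cells, SAg system. E-selectin is measured by ELISA 24 h after dosing and fitted bidirectionally against DMSO. Cytotoxicity is checked by SRB staining of parallel cultures.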

Read-out in assay [2]: Monokine induced gamma interferon (MIG), CXCL9 (gene 4283)
Briefly: BSK_SAg_MIG: BioMAP Diversity Plus: SAg Assay for Monokine induced gamma interferon (MIG) Biomarker Activity (AID 2283092). To be noted: primary human HUVEC with PBMC; actives raise or lower the signal. The essentials: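 Endothelial cells and PBMC were co-cultured, exposed to test chemicals, and sampled 24 h later. MIG was measured by ELISA, and responses were fitted in both directions relative to DMSO.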

The nature of assay [3]: BSK_SAg_PBMCCytotoxicity: PBMC Cytotoxicity Assessment in the BioMAP Diversity Plus: SAg Assay (AID 2283093).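 Also: PBMC viability measured as Alamar Blue reduction fluorescence at 546/580 nm; fitted both ways against DMSO so a hit may be loss or gain of signal.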 To be noted: primary human HUVEC with PBMC. A digest of the protocol:
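Alamar Blue reduction (6 h, ex/em 546/580 nm) read after 90 h culture of PBMC pre-dosed 1 h then stimulated with SEB plus TSST-1, 20 ng/mL each. Gain or loss of signal fitted relative to DMSO.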

Read-out in assay [4]: Interleukin-8 (IL8), CXCL8 (gene 3576)
As to the kind of experiment: BSK_SAg_IL8: BioMAP Diversity Plus: SAg Assay for Interleukin-8 (IL8) Biomarker Activity (AID 2283094). The settings on record: primary human HUVEC with PBMC; actives raise or lower the signal. A digest of the protocol: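 HUVEC/PBMC co-culture, 24 h post-dose; IL-8 by ELISA. Gain or loss of signal fitted bidirectionally vs DMSO baseline.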

Assay [5] in a line: BSK_SAg_Proliferation: Cell Proliferation Assessment in the BioMAP Diversity Plus: SAg Assay (AID 2283095).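 Also: relative cell number as total protein by SRB absorbance in sub-confluent culture.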 To be noted: primary human HUVEC with PBMC. The essentials:
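HUVEC/PBMC co-culture, 96-well. TCA-fixed (10%), 0.1% SRB stain, A560 at 96 h. Protein content used as viability readout; bidirectional fitting vs DMSO control.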

A short description of assay [6]: BSK_SAg_SRB: Viability Assessment in the BioMAP Diversity Plus: SAg Assay (AID 2283096).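 Also: cells read one day after compound addition; hits may be either gain or loss of signal compared with DMSO.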 The settings on record: primary human HUVEC with PBMC. The essentials:
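SRB absorbance at 560 nm served as the viability read-out. Cells (HUVEC plus peripheral blood mononuclear cells) were TCA-fixed and stained 24 h post-dosing; activity fitted in both directions against DMSO controls.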

In assay [7] the target is human CYP2A6, CYP2A6 (gene 1548) (UniProt P11509). Briefly: NVS_ADME_hCYP2A6: NovaScreen (NVS) CYP450-related Enzyme Activity (ADME) Assay for human CYP2A6 (AID 2283099; active = hit-call score of the fitted dose curve at least 0.9, where 1 is the maximum). The essentials: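 Recombinant human CYP2A6 expressed in insect cells, cell-free; fluorogenic substrate turnover read by fluorescence intensity 0.5 h after dosing. Primary screen 10 uM in duplicate, then concentration-response up to 20 uM; acetonitrile as negative control.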

Assay [8] has as its target human CYP2B6, CYP2B6 (gene 1555) (UniProt P20813). As to the kind of experiment: NVS_ADME_hCYP2B6: NovaScreen (NVS) CYP450-related Enzyme Activity (ADME) Assay for human CYP2B6 (AID 2283101; active = hit-call score of the fitted dose curve at least 0.9, where 1 is the maximum). The essentials: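 Cell-free recombinant enzyme assay with a fluorogenic substrate; fluorescence intensity read 1 hour after dosing. Loss of signal relative to acetonitrile negative control indicates inhibition. Primary screen run in duplicate at 10 uM, actives then tested in concentration series.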

Assay [9] addresses human CYP1A2, CYP1A2 (gene 1544) (UniProt P05177). As to the kind of experiment: NVS_ADME_hCYP1A2: NovaScreen (NVS) CYP450-related Enzyme Activity (ADME) Assay for human CYP1A2 (AID 2283102; active = hit-call score of the fitted dose curve at least 0.9, where 1 is the maximum;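 also: potency for inhibition since loss of fluorescence marks reduced CYP1A2 activity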). A digest of the protocol: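 Recombinant human CYP1A2 from insect cells, cell-free, fluorogenic substrate; read 0.5 h after dosing with loss of fluorescence signal indicating inhibition. Primary screen in duplicate at 10 uM, acetonitrile as negative control.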

Assay [10] addresses human AKT serine/threonine Kinase 1 (AKT1), AKT1 (gene 207) (UniProt P31749). Briefly: NVS_ENZ_hAKT1: NovaScreen (NVS) Enzymatic Assay for human AKT serine/threonine Kinase 1 (AKT1) (AID 2283138; active = hit-call score of the fitted dose curve at least 0.9, where 1 is the maximum). The essentials:
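Fluorescence and mobility-shift readout of kinase activity, taken 1 h post-dosing in a cell-free format with recombinant protein. Primary screen at 25 uM in duplicate; hits (e.g. 30% inhibition) retested in concentration series topping at 50 uM.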

In assay [11] the target is human Beta-secretase (BACE), BACE1 (gene 23621) (UniProt P56817). As to the kind of experiment: NVS_ENZ_hBACE: NovaScreen (NVS) Enzymatic Assay for human Beta-secretase (BACE) (AID 2283140; active = hit-call score of the fitted dose curve at least 0.9, where 1 is the maximum;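 also: hits are inhibitors that reduce fluorescent substrate signal versus DMSO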). A digest of the protocol:
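SF9-expressed enzyme, cell-free; fluorescent substrate readout after 1 h. Screened at 25 uM single concentration, duplicate; hits retested in concentration series. Activity relative to DMSO baseline, loss-of-signal.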

Assay [12] has as its target human CYP19A1, CYP19A1 (gene 1588) (UniProt P11511). As to the kind of experiment: NVS_ADME_hCYP19A1: NovaScreen (NVS) CYP450-related Enzyme Activity (ADME) Assay for human CYP19A1 (AID 2283098; active = hit-call score of the fitted dose curve at least 0.9, where 1 is the maximum). The essentials:
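Primary testing was in duplicate at a single 10 uM concentration, with actives followed up in concentration-response series. Fluorescence read-out of recombinant enzyme activity at 0.5 h, cell-free. Acetonitrile was the negative-control baseline.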

Assay [13] concerns the target Caspase-3 (Homo sapiens) (UniProt P42574). Briefly: NVS_ENZ_hCASP3: NovaScreen (NVS) Enzymatic Assay for human Caspase 3 (CASP3) (AID 2283139; active = hit-call score of the fitted dose curve at least 0.9, where 1 is the maximum). A digest of the protocol: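 Single-concentration screening at 25 uM in duplicate, with concentration-response follow-up to a 50 uM maximum for chemicals passing the threshold. Caspase-3 (human, E. coli-expressed) activity was read as substrate fluorescence after 1 h, with loss of signal relative to DMSO.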

Assay [14] has as its target human CYP2C9, CYP2C9 (gene 1559) (UniProt P11712). Briefly: NVS_ADME_hCYP2C9: NovaScreen (NVS) CYP450-related Enzyme Activity (ADME) Assay for human CYP2C9 (AID 2283108; active = hit-call score of the fitted dose curve at least 0.9, where 1 is the maximum). A digest of the protocol: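 Fluorescence readout of CYP2C9 activity (SF9-expressed human enzyme) at 0.75 h. The primary screen used 10 uM in duplicate, with concentration-response follow-up for actives; acetonitrile was the negative control.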

Assay [15] addresses Cytochrome P450 2C19 (Homo sapiens) (UniProt P33261). As to the kind of experiment: NVS_ADME_hCYP2C19: NovaScreen (NVS) CYP450-related Enzyme Activity (ADME) Assay for human CYP2C19 (AID 2283113; active = hit-call score of the fitted dose curve at least 0.9, where 1 is the maximum). A digest of the protocol:
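Cell-free recombinant human CYP2C19 from insect cells, fluorescent substrate; activity read by fluorescence intensity 1 h after dosing. Primary screen in duplicate at 10 uM; actives retested in concentration series. Signal loss versus acetonitrile negative control.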

The target of assay [16] is human Caspase 5 (CASP5), CASP5 (gene 838) (UniProt P51878). As to the kind of experiment: NVS_ENZ_hCASP5: NovaScreen (NVS) Enzymatic Assay for human Caspase 5 (CASP5) (AID 2283137; active = hit-call score of the fitted dose curve at least 0.9, where 1 is the maximum). The essentials:
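Fluorescent substrate readout of CASP5 activity (loss-of-signal), measured 2 h post-dose. Protein expressed in E. coli. Primary screen duplicate at 25 uM; actives meeting threshold (e.g., 30% inhibition) rerun singleton, max 50 uM.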

Chain of E-selectin (Homo sapiens) (P16581 whole entry, looked up): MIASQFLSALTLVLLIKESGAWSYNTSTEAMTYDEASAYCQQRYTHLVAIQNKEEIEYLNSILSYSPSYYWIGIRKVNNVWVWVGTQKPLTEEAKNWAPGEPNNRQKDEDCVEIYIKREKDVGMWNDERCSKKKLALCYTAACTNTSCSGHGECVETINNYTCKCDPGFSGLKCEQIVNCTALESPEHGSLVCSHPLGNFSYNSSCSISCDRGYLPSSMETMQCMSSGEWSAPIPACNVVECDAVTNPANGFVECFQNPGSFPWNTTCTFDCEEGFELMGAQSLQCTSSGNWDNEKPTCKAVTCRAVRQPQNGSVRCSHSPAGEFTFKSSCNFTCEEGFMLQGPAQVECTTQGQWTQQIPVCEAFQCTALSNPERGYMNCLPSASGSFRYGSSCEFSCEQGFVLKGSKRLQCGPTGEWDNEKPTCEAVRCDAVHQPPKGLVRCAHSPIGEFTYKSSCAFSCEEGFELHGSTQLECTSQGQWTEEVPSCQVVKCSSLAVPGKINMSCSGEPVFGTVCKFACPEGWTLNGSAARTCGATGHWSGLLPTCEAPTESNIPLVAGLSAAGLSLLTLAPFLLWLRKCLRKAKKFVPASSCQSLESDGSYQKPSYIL
Chain of human Caspase 5 (CASP5), CASP5 (gene 838) (P51878 whole entry, looked up): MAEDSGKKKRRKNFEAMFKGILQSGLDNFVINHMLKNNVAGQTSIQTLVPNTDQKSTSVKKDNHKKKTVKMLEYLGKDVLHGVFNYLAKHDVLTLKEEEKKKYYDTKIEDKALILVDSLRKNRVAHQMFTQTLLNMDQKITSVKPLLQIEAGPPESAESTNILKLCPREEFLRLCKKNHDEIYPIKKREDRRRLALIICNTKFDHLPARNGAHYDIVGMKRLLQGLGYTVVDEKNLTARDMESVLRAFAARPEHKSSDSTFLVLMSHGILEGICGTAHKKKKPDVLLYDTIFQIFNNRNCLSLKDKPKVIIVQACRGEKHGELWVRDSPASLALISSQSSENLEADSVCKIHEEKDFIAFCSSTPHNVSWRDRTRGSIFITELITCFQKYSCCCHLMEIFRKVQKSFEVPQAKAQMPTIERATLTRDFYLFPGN
Chain of human CYP19A1, CYP19A1 (gene 1588) (P11511 whole entry, looked up): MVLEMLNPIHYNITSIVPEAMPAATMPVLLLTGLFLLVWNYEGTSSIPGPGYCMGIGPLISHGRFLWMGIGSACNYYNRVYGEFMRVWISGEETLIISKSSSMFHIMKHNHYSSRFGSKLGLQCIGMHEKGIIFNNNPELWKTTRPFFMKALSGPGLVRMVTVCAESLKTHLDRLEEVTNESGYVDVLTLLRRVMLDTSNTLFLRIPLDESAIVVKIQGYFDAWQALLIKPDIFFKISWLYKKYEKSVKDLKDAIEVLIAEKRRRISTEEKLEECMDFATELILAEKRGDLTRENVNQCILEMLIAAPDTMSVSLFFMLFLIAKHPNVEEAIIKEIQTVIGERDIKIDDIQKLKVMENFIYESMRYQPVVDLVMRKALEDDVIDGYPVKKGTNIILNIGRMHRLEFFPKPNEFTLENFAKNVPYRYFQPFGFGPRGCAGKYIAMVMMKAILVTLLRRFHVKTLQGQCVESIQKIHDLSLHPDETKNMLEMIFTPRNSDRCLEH
Chain of human CYP2A6, CYP2A6 (gene 1548) (P11509 whole entry, looked up): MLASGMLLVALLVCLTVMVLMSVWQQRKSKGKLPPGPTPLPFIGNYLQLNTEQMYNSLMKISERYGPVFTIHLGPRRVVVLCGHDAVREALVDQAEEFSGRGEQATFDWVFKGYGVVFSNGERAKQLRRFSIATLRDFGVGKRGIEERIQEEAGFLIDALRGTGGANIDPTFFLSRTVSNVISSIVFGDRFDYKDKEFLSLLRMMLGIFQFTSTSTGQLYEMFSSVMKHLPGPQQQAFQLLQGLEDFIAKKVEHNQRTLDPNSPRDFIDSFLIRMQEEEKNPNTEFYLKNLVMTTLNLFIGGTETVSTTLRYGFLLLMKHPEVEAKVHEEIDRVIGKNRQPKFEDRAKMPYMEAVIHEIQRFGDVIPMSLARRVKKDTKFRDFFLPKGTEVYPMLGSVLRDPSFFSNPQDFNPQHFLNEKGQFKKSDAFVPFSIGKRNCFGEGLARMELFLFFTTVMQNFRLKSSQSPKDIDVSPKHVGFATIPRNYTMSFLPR
Chain of human AKT serine/threonine Kinase 1 (AKT1), AKT1 (gene 207) (P31749 whole entry, looked up): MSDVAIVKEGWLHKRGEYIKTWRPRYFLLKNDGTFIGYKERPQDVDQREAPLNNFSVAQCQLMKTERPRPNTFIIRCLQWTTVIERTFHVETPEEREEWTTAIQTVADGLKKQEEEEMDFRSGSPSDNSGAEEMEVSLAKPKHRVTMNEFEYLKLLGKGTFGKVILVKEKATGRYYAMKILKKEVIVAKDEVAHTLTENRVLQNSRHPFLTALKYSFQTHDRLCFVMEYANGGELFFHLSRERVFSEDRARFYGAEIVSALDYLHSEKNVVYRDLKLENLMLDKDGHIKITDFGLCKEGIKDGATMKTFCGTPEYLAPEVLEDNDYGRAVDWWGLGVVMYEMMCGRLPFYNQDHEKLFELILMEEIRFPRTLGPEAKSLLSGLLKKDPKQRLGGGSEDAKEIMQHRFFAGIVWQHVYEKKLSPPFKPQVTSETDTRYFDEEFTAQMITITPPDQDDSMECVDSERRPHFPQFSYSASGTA
Chain of human CYP2B6, CYP2B6 (gene 1555) (P20813 whole entry, looked up): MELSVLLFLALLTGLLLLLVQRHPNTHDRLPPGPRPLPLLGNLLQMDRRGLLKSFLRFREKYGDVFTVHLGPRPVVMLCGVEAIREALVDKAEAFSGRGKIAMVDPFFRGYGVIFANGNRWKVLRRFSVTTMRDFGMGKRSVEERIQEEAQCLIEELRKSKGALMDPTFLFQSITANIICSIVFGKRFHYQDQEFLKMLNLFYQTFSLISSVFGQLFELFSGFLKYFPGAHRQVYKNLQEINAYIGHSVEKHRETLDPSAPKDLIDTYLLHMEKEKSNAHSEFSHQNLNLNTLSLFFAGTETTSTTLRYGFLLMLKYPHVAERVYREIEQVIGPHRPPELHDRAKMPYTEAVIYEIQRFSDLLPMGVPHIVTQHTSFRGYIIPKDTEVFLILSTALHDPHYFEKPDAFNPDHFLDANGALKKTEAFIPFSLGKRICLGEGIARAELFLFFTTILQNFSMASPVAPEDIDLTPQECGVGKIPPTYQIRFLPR
Chain of Caspase-3 (Homo sapiens) (P42574 whole entry, looked up): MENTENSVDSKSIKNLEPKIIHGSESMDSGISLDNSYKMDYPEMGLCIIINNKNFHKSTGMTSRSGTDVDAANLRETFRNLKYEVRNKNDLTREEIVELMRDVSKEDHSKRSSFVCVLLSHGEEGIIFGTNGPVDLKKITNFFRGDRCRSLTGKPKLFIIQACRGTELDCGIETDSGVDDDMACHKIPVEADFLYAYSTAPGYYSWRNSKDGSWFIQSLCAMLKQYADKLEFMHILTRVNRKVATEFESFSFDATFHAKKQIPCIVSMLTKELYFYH
Chain of human CYP2C9, CYP2C9 (gene 1559) (P11712 whole entry, looked up): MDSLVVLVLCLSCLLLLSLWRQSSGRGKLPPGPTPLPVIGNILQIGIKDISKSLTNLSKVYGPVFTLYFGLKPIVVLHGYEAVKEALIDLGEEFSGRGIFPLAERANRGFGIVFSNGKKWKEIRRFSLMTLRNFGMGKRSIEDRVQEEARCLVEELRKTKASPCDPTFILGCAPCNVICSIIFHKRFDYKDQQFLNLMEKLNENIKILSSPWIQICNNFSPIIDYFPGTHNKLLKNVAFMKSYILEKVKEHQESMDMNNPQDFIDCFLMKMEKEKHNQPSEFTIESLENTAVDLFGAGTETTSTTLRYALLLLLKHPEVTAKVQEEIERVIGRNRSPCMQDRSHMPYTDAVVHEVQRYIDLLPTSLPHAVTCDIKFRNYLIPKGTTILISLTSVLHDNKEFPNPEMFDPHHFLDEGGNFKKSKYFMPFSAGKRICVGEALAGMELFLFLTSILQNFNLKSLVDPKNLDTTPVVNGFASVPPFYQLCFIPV
Chain of human CYP1A2, CYP1A2 (gene 1544) (P05177 whole entry, looked up): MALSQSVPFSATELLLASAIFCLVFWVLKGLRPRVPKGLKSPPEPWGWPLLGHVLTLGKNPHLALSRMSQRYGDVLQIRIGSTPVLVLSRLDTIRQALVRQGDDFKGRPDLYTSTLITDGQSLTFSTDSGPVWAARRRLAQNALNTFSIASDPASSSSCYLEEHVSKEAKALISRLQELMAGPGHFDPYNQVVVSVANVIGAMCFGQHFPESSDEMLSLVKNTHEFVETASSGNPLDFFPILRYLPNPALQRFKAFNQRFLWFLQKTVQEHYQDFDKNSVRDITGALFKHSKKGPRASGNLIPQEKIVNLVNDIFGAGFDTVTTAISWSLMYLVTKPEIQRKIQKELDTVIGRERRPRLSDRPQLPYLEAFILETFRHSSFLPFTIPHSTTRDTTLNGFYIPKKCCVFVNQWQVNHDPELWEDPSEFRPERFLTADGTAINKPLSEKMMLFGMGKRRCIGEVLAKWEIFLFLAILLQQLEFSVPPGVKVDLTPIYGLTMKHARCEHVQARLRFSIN
Chain of human Beta-secretase (BACE), BACE1 (gene 23621) (P56817 whole entry, looked up): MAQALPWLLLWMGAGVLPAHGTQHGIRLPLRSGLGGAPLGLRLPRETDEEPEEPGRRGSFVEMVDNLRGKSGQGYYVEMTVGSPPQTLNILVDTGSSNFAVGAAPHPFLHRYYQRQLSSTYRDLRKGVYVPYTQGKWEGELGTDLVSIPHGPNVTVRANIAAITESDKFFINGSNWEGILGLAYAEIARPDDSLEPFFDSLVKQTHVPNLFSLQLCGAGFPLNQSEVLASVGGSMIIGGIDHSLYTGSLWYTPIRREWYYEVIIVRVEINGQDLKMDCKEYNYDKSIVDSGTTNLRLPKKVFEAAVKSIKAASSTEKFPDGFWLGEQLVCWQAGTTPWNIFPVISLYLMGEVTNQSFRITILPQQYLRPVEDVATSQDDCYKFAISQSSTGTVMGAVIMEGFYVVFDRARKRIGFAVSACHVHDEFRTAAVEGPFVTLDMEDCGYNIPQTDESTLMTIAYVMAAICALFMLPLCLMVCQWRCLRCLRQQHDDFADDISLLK

`C[C@]12C=CC(=O)C=C1CC[C@@H]1[C@@H]2C(=O)C[C@@]2(C)[C@H]1CC[C@]2(O)C(=O)CO`: the outcome in assay [1], in assay [2], in [3], in assay [4], in assay [5] and in assay [6] was inactive.

Turning to `O=c1[nH]cc(F)c(=O)[nH]1`, the result in assay [1], in assay [2], in [3], in assay [4] and in assay [6] was inactive. Further, the AC50 in assay [5] was 2.48 µM (active).

Turning to `Clc1cc(Cl)c(Cl)cc1Cl`, the outcome in [1], in assay [2], in assay [3], in assay [4], in [5] and in assay [6] was inactive.

Regarding `COCCOC[C@H](CC1(C(=O)NC2CCC(C(=O)O)CC2)CCCC1)C(=O)Oc1ccc2c(c1)CCC2` (stereo partly specified), the outcome in [1], in assay [2], in assay [3], in [4], in assay [5] and in assay [6] was inactive.

For `Nc1ccc2c(c1)C(=O)c1ccccc1C2=O`, the outcome in assay [1], in assay [2], in [3], in assay [4], in assay [5] and in assay [6] was inactive. The outcome in assay [7], in assay [8] and in [10] was inactive. The AC50 is 4.65 µM (active) in assay [9] and 2.16 µM (active) in assay [11].

As to `CC(CO)OC(C)CO` (stereo unspecified) (tested in a mixture with another compound), the outcome in assay [1], in assay [2], in assay [3], in [4], in [5] and in assay [6] was inactive.

As for `Cc1nc(-c2ccc3c(c2)CCN(CCC2CCC(NC(=O)/C=C/c4ccc(F)cc4)CC2)CC3)no1` (stereo unspecified), the outcome in [1], in assay [2], in assay [3], in [4], in [5] and in assay [6] was inactive. For the same molecule, the outcome in [12] and in assay [13] was inactive.

Turning to `c1cc(-c2ccncc2)ccn1`, the result in assay [1], in assay [2], in assay [3], in assay [4], in [5] and in assay [6] was inactive.

With `COc1cc(C=O)ccc1O`, the result in [1], in assay [2], in [3], in assay [4], in [5] and in assay [6] was inactive.

Take `CC1=C(/C=C/C(C)=C/C=C/C(C)=C/CO)C(C)(C)CCC1`: the AC50 in [1] is 12.8 µM (active); in assay [5] it was 26.1 µM (active); in [14], 18.2 µM (active); in [16] it was 39.9 µM (active). Besides, the result in assay [2], in assay [3], in assay [4], in assay [6], in assay [7] and in [15] was inactive. Further, the molecule was classed as inactive in assay [10].

In the case of `Cc1c(C(=O)O)c(O)cc2c1C(=O)c1c(O)c([C@@H]3O[C@H](CO)[C@@H](O)[C@H](O)[C@H]3O)c(O)c(O)c1C2=O`, the outcome in assay [1], in assay [2], in assay [3], in assay [4], in [5] and in assay [6] was inactive. In addition, the result in assay [12], in [15] and in assay [16] was inactive.

The values above are taken from PubChem BioAssay (EPA / NIEHS).
